According to the supplement of paper PMC10338343:
± gives the standard deviation.

System: EfPiwi piRISC loaded with piRNA #1 (26 nt)
Test: pre-steady-state target cleavage rate (min^-1); auxiliary factor: 500 nM Ephydatia muelleri Gtsf1; guide: piRNA #1 5'p-UGAGGUAGUAGGUUGUAUAGUAUCCA; MIWI and MILI are mouse PIWI proteins and EfPiwi is from a freshwater sponge; tags in brackets are library labels; higher = faster piRNA-guided slicing of the target
Procedure, shortened: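 In HEPES–potassium acetate buffer at 33 °C, […] transcribed, DNA-blocked target RNA library was mixed with 1 nM active affinity-purified piRISC carrying one synthetic guide, with or without 500 nM GTSF1 partner protein, for 0–8 or 0–960 min. Uncleaved targets were sequenced and normalised to depth and to weakly complementary targets; three trials were pooled and k3 was capped at 0.0001 min^-1. The pre-steady-state cleavage rate followed from a burst-and-steady-state fit.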

| Sequence | pre-steady-state target cleavage rate |
| --- | --- |
| GGAGAGGAUACUAUACAUGCUACUACCUCA | 0.0065 ± 0.0032 |
| GGAGACGAUACUAUACAACCUACUAGGAGA [g6:g24:cont:t1A] | 0.00317 ± 0.0021 |
| GGAGUGGAUACUAUACAACCUUGUACCUCA | 0.00568 ± 0.0024 |
| GGAGUGGAUACUAUACAACCUACUUCGUCA | 0.00391 ± 0.0021 |
| GGAGAGGAUACUGAUACAACCUACUACCUCA | 0.00615 ± 0.0037 |
| GGAGUGGAUACUAUACAAUCCUACUACCUCA | 0.0124 ± 0.0065 |
| GGAGUGGAUACUAUACAACCUACAACCACA | 0.00247 ± 0.0019 |
| GGAGACGAUACUAUACUAACCUACUACCUCA | 0.00448 ± 0.0044 |
| GGAGACCUAACUAUACAACCUAGUACCUCA | 0.00385 ± 0.0021 |
| GGAGUGGAUACUAUACACCCUACUACCUCA | 0.0673 ± 0.023 |
| GGAGAGGAUACUAUACAAGCUACUACCUCA | 0.00667 ± 0.003 |
| GGAGACCAUACUAUACAACCUACUUACCUCA | 0.00697 ± 0.0031 |
| GGAGUGGAUACUAUACAACCCUACUACCUCA | 0.00375 ± 0.0023 |
| GGAGACCUAUGAUAUGUUGGUACUACCUCU [g2:g10:cont:t1U] | < 0.0001 |
| GGAGAGGAUACUAUACACACCUACUACCUCA | 0.00541 ± 0.0039 |
| GGAGACGAUACUACUACAACCUACUACCUCA | 0.0327 ± 0.012 |
| GGAGUGGAUACUAUACAACCUUCUACCUGA | 0.00359 ± 0.0018 |
| GGAGACGAUACUAUAGAACCUAGUACCUCA | 0.0018 ± 0.0015 |
| GGAGAGGAUACUAUACAACCUACAACGUCA | 0.00371 ± 0.0017 |
| GGAGACCAUAGUUUACAACCUACUACCUCA | 0.0227 ± 0.0096 |

| Sequence | pre-steady-state target cleavage rate |
| --- | --- |
| GGAGACCUUACUAUACAACCUACUACCCUCA | 0.00416 ± 0.0023 |
| GGAGAGGAUACUAUACAACCUUCUACCUGA | 0.00393 ± 0.0023 |
| GGAGACGAUACUAUACAACGUACUACCACA | 0.0042 ± 0.0021 |
| GGAGUGCAUACUAUACAACCUACUACCUGA | 0.00576 ± 0.0029 |
| GGAGACCUUACUAUACAACCUACUACCCA | 0.00518 ± 0.0043 |
| GGAGACCUAUGAUAAGAACCUACUACCACA | < 0.0001 |
| GGAGACCAUACUAUACAAUCCUACUACCUCA | 0.00501 ± 0.0032 |
| GGAGAGGAUACUAUAUCAACCUACUACCUCA | 0.0145 ± 0.0066 |
| GGAGAGGAUACUAUACAACCUAGUACCUGA | 0.00379 ± 0.0015 |
| GGAGUGGAUAGUAUACAUCCUACUACCUCA | 0.00444 ± 0.0024 |
| GGAGUGGAUACUAUACAACCAACUUCCUCA | 0.00287 ± 0.0019 |
| GGAGUGGAUACUAUACAACCUAGUAGCUCA | 0.00485 ± 0.0018 |
| GGAGUGGAUACUAUACAACCUACAACGUCA | 0.00302 ± 0.0017 |
| GGAGACCUUACUUUACAACCUAGUACCUCA | 0.00395 ± 0.0033 |
| GGAGACCUAUGAUAUGUACCCACUACCUCA | < 0.0001 |
| GGAGACCAUACUAAUACAACCUACUACCUCA | 0.0159 ± 0.0066 |
| GGAGACCAUACUAUACAACCUUACUACCUCA | 0.00561 ± 0.0036 |
| GGAGACCUAACUAUACUACCUACUACCUCA | 0.00314 ± 0.0024 |
| GGAGACGAUACUAUACAUACCUACUACCUCA | 0.00857 ± 0.0043 |
